CtBP-E1A blk: qHTS Assay for Inhibitors of the CtBP/E1A Interaction. activity change, % (concentration not given with the values). AID 651724, 2012. 340,000 tested, 0.49% active. CtBP / adenovirus E1A interaction (AlphaScreen). AlphaScreen GST-E1A/His-CtBP binding, 1536-well; hits give low values; in the data active means activity change below about -65%; inconclusive means mostly about -30% to -63%
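Homogeneous bead-based format: GST-tagged E1A captured on glutathione donor beads, His-tagged CtBP on nickel acceptor beads; compounds precede bead addition by 2 h at 37 °C.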
JMJD2A Tudor inh: qHTS Assay for Inhibitors of JMJD2A-Tudor Domain. Lysine-specific demethylase 4A (Homo sapiens), O75164. AlphaScreen JMJD2A-Tudor / H3K4me3 peptide binding. Potency, µM (doses to about 114 µM), hits mostly inhibitors. 390,000 tested, 4.4% active. AID 504339, 2011; further: nearly all actives have a fitted effect of over 50% in size
BAZ2B inh: qHTS Assay for Inhibitors of BAZ2B; Bromodomain adjacent to zinc finger domain protein 2B (Homo sapiens), Q9UIF8; AlphaScreen BAZ2B-H3K14Ac peptide displacement; Potency, µM (titrated, usually from 114 µM), most hits filed as inhibitors; 360,000 tested, 4.4% active; AID 504333, 2011; further: nearly all actives have a fitted effect of over 60% in size
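AlphaScreen displacement of biotin-H3(5-23)K14Ac peptide (50 nM final) from BAZ2B (50 nM final) in PBS pH 7.4, 0.01% Tween-20; complex preformed 30 min RT, then compounds (top 110 uM) 30 min RT, beads 20 min dark.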
G9a block: qHTS Assay for Inhibitors of Histone Lysine Methyltransferase G9a | 350,000 tested, 8.8% active | Histone-lysine N-methyltransferase EHMT2 (Homo sapiens), Q96KQ7 | Potency, µM (series often up to 102 µM), most hits filed as inhibitors | G9a H3K9 monomethylation, AlphaScreen, 2 h; further: nearly all actives have a fitted effect of over 75% in size
Target sequence (Q96KQ7 913-1193 limits assumed): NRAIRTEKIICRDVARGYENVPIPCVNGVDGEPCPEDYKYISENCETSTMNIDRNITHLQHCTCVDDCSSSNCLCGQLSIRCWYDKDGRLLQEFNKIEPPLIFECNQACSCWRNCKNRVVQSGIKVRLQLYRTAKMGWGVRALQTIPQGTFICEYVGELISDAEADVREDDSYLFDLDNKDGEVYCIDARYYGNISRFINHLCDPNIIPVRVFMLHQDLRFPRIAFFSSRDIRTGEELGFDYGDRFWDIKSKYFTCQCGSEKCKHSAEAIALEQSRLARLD
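AlphaScreen detection with an anti-monomethyl H3K9 antibody quantified product after a 2 h room-temperature reaction containing 500 nM biotinylated H3K9 peptide, 20 µM SAM and 20 nM enzyme, which had been preincubated 15 min with compound.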
Six1-Eya2 inh: qHTS Assay for Inhibitors of the Six1/Eya2 Interaction. Homeobox protein SIX1 (Homo sapiens) + Protein phosphatase EYA2 (Homo sapiens), …. 360,000 tested, 0.56% active. activity change, % (concentration not given with the values). AlphaScreen GST-Six1/His-Eya2 binding, biochemical; hits give low values; in the data active means activity change below about -65%; inconclusive means mostly about -30% to -63%
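Compounds are tested against tagged Six1 and Eya2 proteins bridged by glutathione donor and nickel acceptor beads; after a one-hour incubation at 37 °C without light, AlphaScreen emission is recorded.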
HP1b chromo inh: HTS for Inhibitors of HP1-beta Chromodomain Interactions with Methylated Histone Tails; 390,000 tested, 0.56% active; AID 540317, 2011; Potency, µM (highest dose often 114 µM), most hits filed as inhibitors; AlphaScreen HP1-beta / biotin-H3K9me3 peptide binding; Chromobox protein homolog 1 (Homo sapiens), P83916; further: nearly all actives have a fitted effect of over 70% in size
Target sequence (P83916 whole entry, looked up): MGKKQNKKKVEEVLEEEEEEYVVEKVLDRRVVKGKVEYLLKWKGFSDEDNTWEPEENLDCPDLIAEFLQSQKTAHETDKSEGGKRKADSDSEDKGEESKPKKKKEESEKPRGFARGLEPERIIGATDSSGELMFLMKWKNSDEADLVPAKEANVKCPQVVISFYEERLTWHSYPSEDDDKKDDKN
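HP1-beta protein (50 nM final) preincubated 30 min at room temperature with biotinylated H3(1-18)K9me3 peptide (50 nM) in PBS pH 7.4, 0.01% Tween-20, then compound added for 30 min. AlphaScreen streptavidin donor/nickel chelate acceptor beads (10 ug/mL final), 30 min dark, luminescence read.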
Of the large screens only hits and unclear results are named; the others gave an inactive call. Most compounds without a hit are left out; they make up all but 10% or so of the library. Unless noted, the call rests on the fitted dose curve; in most records, active means well fitted inhibition curve with a large enough effect; inconclusive means small, poorly fitted or top-dose-only effect; inactive means no such curve, though single readings can be large or run the other way.

O=C1C(=O)c2ccc(-c3ccccc3)cc2-c2ccccc21	CtBP-E1A blk inconclusive, G9a block inconclusive, Six1-Eya2 inh inconclusive
O=C(NC1CCCC1)C(c1cccnc1)N(C(=O)c1csnn1)c1ccccc1Cl (stereo not drawn)	JMJD2A Tudor inh 50µM
COc1ccc(NCc2n[nH]nc2-c2ccccc2)cc1Cl	JMJD2A Tudor inh inconclusive, BAZ2B inh 40µM, G9a block inconclusive
CCN(C(=O)CSc1nc2ccc([N+](=O)[O-])cc2s1)c1c(N)n(Cc2ccccc2)c(=O)[nH]c1=O	none (no result: CtBP-E1A blk, BAZ2B inh, G9a block)
O=C(NN1C(=O)C2C3C=CC(O3)C2C1=O)c1cccc(O)c1 (stereo not drawn)	G9a block 7.9µM
N#C/C=C1/NC(=O)c2ccccc2S1	BAZ2B inh inconclusive, G9a block 44.7µM
CC(=O)Nc1ccccc1O	BAZ2B inh inconclusive
CCC(C)Nc1nc(N)c([N+](=O)[O-])c(NCc2ccccc2)n1 (stereo not drawn)	JMJD2A Tudor inh 56µM, BAZ2B inh inconclusive, HP1b chromo inh inconclusive (no result: CtBP-E1A blk)
COc1ccc(OC)c(Nc2nc(N(C)c3ccccc3)nc(N)c2[N+](=O)[O-])c1	JMJD2A Tudor inh inconclusive, BAZ2B inh inconclusive, G9a block 35µM, Six1-Eya2 inh inconclusive (no result: CtBP-E1A blk)
Cc1nc2ccc(NC(=O)c3ccc(Cl)nc3)cc2s1	G9a block inconclusive (no result: CtBP-E1A blk)
Cc1ccccc1/C=N/n1c(COc2ccccc2)n[nH]c1=S	G9a block 2µM
CSc1ncccc1C(=O)N1CCCC(N2CCN(c3ccccc3C)CC2)C1 (stereo not drawn)	none (no result: JMJD2A Tudor inh, BAZ2B inh, G9a block, HP1b chromo inh)
CCOC(=O)c1sc(-n2[nH]c(C)cc2=O)nc1C	G9a block 28.2µM
CCC(C)C(=O)Nc1nc2ccc(S(C)(=O)=O)cc2s1 (stereo not drawn)	G9a block 32µM (no result: CtBP-E1A blk)
C=CCn1c(-c2ccc3ncccc3c2)n[nH]c1=S	JMJD2A Tudor inh 7.1µM, G9a block 7.9µM (no result: CtBP-E1A blk)
CC1(C(=O)NCc2ccccc2)CSCC(=O)N1Cc1cccs1 (stereo not drawn)	none (no result: JMJD2A Tudor inh, BAZ2B inh, G9a block, HP1b chromo inh)
Cc1cc(NC(=O)CSc2nnc3ccc(-c4ccc(F)cc4)nn23)no1	G9a block 50µM
CC(C)(C)OC(=O)NC(CC(=O)OCc1ccccc1)C(=O)O (stereo not drawn)	none (no result: CtBP-E1A blk)
Cc1cc(=O)oc2cc(OCC(=O)Nc3ccccc3C(=O)O)ccc12	none
CC(c1ccc(F)cc1)n1c(-c2cccs2)n[nH]c1=S (stereo not drawn)	JMJD2A Tudor inh inconclusive, G9a block 5µM
CCOc1c(OC(C)=O)ccc(/C=C2\N=C(SCC)SC2=O)c1[N+](=O)[O-]	JMJD2A Tudor inh 79µM, BAZ2B inh 45µM, HP1b chromo inh 14µM (no result: G9a block)
O=C(O)c1cccc(N/N=C/c2sc(N3CCOCC3)nc2-c2ccccc2)c1	BAZ2B inh inconclusive, G9a block inconclusive
Cc1ccc(-n2nc3c(c2NC(=O)C(C)(C)C)CSC3)c(C)c1	G9a block 40µM, HP1b chromo inh inconclusive
O=C(CCc1nc2sc3c(c2c(=O)[nH]1)CCCC3)NCCc1ccccc1	BAZ2B inh inconclusive, G9a block inconclusive
